Test results taken from PubChem BioAssay (NCI).
The panel holds about 83,000 compounds, 20% with a hit somewhere; the sample as a whole holds those more often.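 Step 1: grow cells in 96-well plates. Step 2: add test compound at a single concentration. Step 3: incubate 48 h. Step 4: record percent growth.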 A number with no mark means an inactive call. Activity calls are given as the source filed them. Rule for the calls: active = growth percent below 10; inactive = the rest.

Experiments:
Assay in all cases: NCI-60 one-dose screen, 48 h (100 = growth as untreated, 0 = no growth, -100 = all killed)
Settings in all cases: 10 µM unless noted
DU-145 prostate = test system: DU-145 prostate
K-562 leukemia = test system: K-562 leukemia
MALME-3M melanoma = test system: MALME-3M melanoma
MDA-MB-231 breast = test system: MDA-MB-231 breast
RXF 393 renal = test system: RXF 393 renal
SF-268 CNS = test system: SF-268 CNS
SF-295 CNS = test system: SF-295 CNS
SF-539 CNS = test system: SF-539 CNS
UACC-257 melanoma = test system: UACC-257 melanoma
M14 melanoma = test system: M14 melanoma
HCT-15 colon = test system: HCT-15 colon
HT29 colon = test system: HT29 colon
SNB-75 CNS = test system: SNB-75 CNS
SNB-19 CNS = test system: SNB-19 CNS
U251 CNS = test system: U251 CNS
PC-3 prostate = test system: PC-3 prostate
SK-MEL-5 melanoma = test system: SK-MEL-5 melanoma
UACC-62 melanoma = test system: UACC-62 melanoma
LOX IMVI melanoma = test system: LOX IMVI melanoma
SK-MEL-28 melanoma = test system: SK-MEL-28 melanoma

| Structure (SMILES) | growth (DU-145 prostate) | growth (K-562 leukemia) | growth (MALME-3M melanoma) | growth (MDA-MB-231 breast) | growth (RXF 393 renal) | growth (SF-268 CNS) | growth (SF-295 CNS) | growth (SF-539 CNS) | growth (UACC-257 melanoma) | growth (M14 melanoma) | growth (HCT-15 colon) | growth (HT29 colon) | growth (SNB-75 CNS) | growth (SNB-19 CNS) | growth (U251 CNS) | growth (PC-3 prostate) | growth (SK-MEL-5 melanoma) | growth (UACC-62 melanoma) | growth (LOX IMVI melanoma) | growth (SK-MEL-28 melanoma) |
| --- | --- | --- | --- | --- | --- | --- | --- | --- | --- | --- | --- | --- | --- | --- | --- | --- | --- | --- | --- | --- |
| C#CCOc1cccc(Nc2ncnc3cc(NC(=O)C=C)ccc23)c1 | 5.4% (active) | 5.87% (active) | 33.9% | 20.5% | -17% (active) | 27.6% | 45% | 0.0579% (active) | 25.3% | 13% | 7.73% (active) | 1.75% (active) | 24.7% | 33.8% | 33.1% | 24.2% | 8.74% (active) | 9.66% (active) | 3.54% (active) | 49% |
| COc1c(B(O)O)cccc1-c1nc2c(F)cc3[nH]ncc3c2c2c1CCCC2 | 7.77% (active) | 11.3% | -15.1% (active) | 12.4% | -45% (active) | 12.3% | 7.58% (active) | -28.3% (active) | 20.3% | 11.3% | 0.465% (active) | 6.27% (active) | -87.8% (active) | 6.94% (active) | 13.6% | 13.8% | -26.3% (active) | 2.47% (active) | -35.2% (active) | 2.91% (active) |
| COc1cccc(CNc2ccc3ncnc(Nc4ccc(F)c(Cl)c4)c3c2)c1 | 54.3% | 48.3% | 58.1% | 68.2% | 65.9% | 65.6% | 79.4% | 93.8% | 49.2% | 72.9% | 53.2% | 88.3% | 79.3% | 69% | 71.4% | 52.7% | 89.5% | 81.1% | 69.8% | 107% |
| COc1ccc(OC)c(Nc2nnc(-c3ccc(O)c(OC)c3)o2)c1 | 51.4% | 32.3% | 79.9% | 69.4% | 52.7% | 68.8% | 100% | 49.9% | 115% | 74.6% | 46.5% | 99% | 15.2% | 70% | 65.1% | 74.8% | 71.6% | 96.7% | 43.3% | 108% |
| COc1ccc2c(c1OC)CO[C@@H]2[C@H]1c2c(cc3c(c2OC)OCO3)CCN1S(=O)(=O)c1cn(C)cn1 | 11.1% | 10.7% | 45.6% | 30.4% | -27.9% (active) | 40.8% | 14.5% | -14.2% (active) | 56.2% | 3.48% (active) | 13.5% | 16.9% | 27.7% | 33.2% | 9.29% (active) | 24% | 23.4% | 27.6% | 38% | 55.3% |
| CCOC(=O)c1c(C(=O)c2cn(C)c3ccc(Br)cc23)c(-c2cn(C)c3ccc(Br)cc23)n(NC(=O)OC(C)(C)C)c1C | 97.9% [100 µM] | 89.1% [100 µM] | 32.8% [100 µM] | 51.2% [100 µM] | 24.2% [100 µM] | 82.4% [100 µM] | 33% [100 µM] | 48.3% [100 µM] | 94.8% [100 µM] | 82.7% [100 µM] | 89% [100 µM] | 90.5% [100 µM] | -27.3% [100 µM] (active) | 50.8% [100 µM] | 60.7% [100 µM] | 61.8% [100 µM] | 90.6% [100 µM] | 65.7% [100 µM] | 78% [100 µM] | 107% [100 µM] |
| Cn1cc(-c2ccc3nc(-c4ccc(CC(=O)ONc5cc(C(C)(C)C)on5)cc4)cnc3c2)cn1 | 35.1% | 10.3% | 22.4% | 39.1% | 28.8% | 33.5% | 38.1% | 17% | 39.8% | 18.7% | 16.5% | 39.6% | 37.4% | 67.4% | 32.3% | 34.8% | 58.8% | 27.6% | 30.5% | 44.4% |
| CC(C)c1ccc(C(=O)Nc2nc3ccc(O)c(CN(C)C)c3s2)cc1 | 63.1% | 1.54% (active) | 71.4% | 44.8% | 97.4% | 87.2% | 96.3% | 69% | 50.9% | 26.8% | 20% | 23.8% | 107% | 97.9% | 69.1% | 83% | 74.4% | 66% | 28.1% | 96.1% |
| COc1ccc(C2=Nc3c(N)nc(N)nc3NC(c3cccc(Nc4ccnc5cc(C(F)(F)F)ccc45)c3)C2)cc1 (stereo not drawn) | 75.5% | 13.2% | 78.3% | 70.8% | 54% | 69.7% | 78.9% | 87.1% | 87.8% | 67.2% | 36.6% | 30.4% | 65.6% | 73.1% | 60.4% | 48.4% | 61.4% | 88.9% | 65.3% | 91.5% |
| COc1ccc2[nH]c(C(=O)N3CCN(C(=O)OCc4ccc5c(Cl)cc(Cl)c(O)c5n4)CC3)cc2c1 | -88.6% (active) | 4.22% (active) | -94.4% (active) | -82.2% (active) | -92.9% (active) | -91.1% (active) | 34% | -99.3% (active) | -43.2% (active) | -66.4% (active) | -44.2% (active) | -67.1% (active) | -98.5% (active) | 35.3% | -97.9% (active) | -73.4% (active) | -99% (active) | -97.4% (active) | -95.3% (active) | -95.8% (active) |
| O=C(CN1C(=O)NC2NC(=O)NC21)N/N=C/c1ccccc1[N+](=O)[O-] (stereo not drawn) | 113% | 104% | 107% | 114% | 118% | 107% | 105% | 95.2% | 116% | 102% | 103% | 112% | 83.3% | 96.8% | 107% | 101% | 99.3% | 90.1% | 102% | 107% |
| CC(=O)c1c(C)nc2ccccc2c1/C=C/c1ccc(F)cc1 | 96.1% | 60.2% | 123% | 93.8% | 92.7% | 90.6% | 84% | 90.4% | 95.2% | 107% | 84.8% | 90.7% | 82.4% | 93% | 86.7% | 79.1% | 69.5% | 74.9% | 81.4% | 114% |
| CCOC(=O)C(=O)C(C(=O)OCC)c1ccccc1 (stereo not drawn) | 120% | 86.7% | 93.2% | 94.1% | 113% | 103% | 139% | 118% | 123% | 100% | 108% | 116% | 107% | 103% | 112% | 101% | 106% |  | 106% | 109% |
| CCCCCOC(=O)c1c(C)[nH]c(/C=C2\N=C(c3ccc[nH]3)C=C2OC)c1C | 27.4% | -6.07% (active) | -61.3% (active) | -48.5% (active) | -47.3% (active) | 14.9% | -37.2% (active) | -41.6% (active) | -20.1% (active) | -70.4% (active) | -28.8% (active) | -28% (active) | -28.1% (active) | 21.2% | -24.1% (active) | 12.3% | -100% (active) | -70.9% (active) | -99.7% (active) | -45.8% (active) |
| COC(=O)c1nc(-c2ccc(C)cc2)oc1S(=O)(=O)c1cccc(OC)c1 | 104% | 11.6% | -12.3% (active) | 94.1% | 77% | 92.8% | 104% | 101% | 97.5% | 90.4% | 62% | 97.1% | 83.3% | 101% | 96.5% | 103% | 97.8% |  | 57.1% | 99.2% |
